From PubChem BioAssay (Tox21)
Results filed as inconclusive are left out. Where a call stands in place of a potency, no number is given. Unmarked numbers belong to inactive results. Activity calls are given as the source filed them. The call rests on the fitted dose curve.

target: Beta-2 adrenergic receptor (Homo sapiens) (UniProt P07550); assay: Adrenergic beta2 receptor (ADRB2) small molecule agonists, cell-based qHTS assay (AID 1963593); conditions: CHO-ADRB2 cells, cAMP HTRF, 30 min; series mostly up to 92.4 µM
Sequence (P07550 whole entry, looked up): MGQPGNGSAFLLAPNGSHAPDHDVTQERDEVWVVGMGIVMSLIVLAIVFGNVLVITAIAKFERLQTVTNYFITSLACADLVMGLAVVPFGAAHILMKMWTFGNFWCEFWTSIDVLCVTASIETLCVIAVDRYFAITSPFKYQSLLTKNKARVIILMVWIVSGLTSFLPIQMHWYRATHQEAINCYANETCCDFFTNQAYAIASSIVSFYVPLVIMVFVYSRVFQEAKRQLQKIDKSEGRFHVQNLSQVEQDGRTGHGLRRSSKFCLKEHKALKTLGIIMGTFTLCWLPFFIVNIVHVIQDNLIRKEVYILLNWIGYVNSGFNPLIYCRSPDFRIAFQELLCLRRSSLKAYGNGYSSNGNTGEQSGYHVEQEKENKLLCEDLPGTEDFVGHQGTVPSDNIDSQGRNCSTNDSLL
From the text: National Center for Advancing Translational Sciences [NCATS]
Division of Preclinical Innovation [DPI]
U.S. Environmental Protection Agency [EPA]
National Institutes of Environmental Health Sciences [NIEHS]
National Toxicology Program [NTP]
U.S. Food and Drug Administration [FDA]
Beta adrenergic receptors (Beta-ARs) belong to the G-protein coupled receptor (GPCR) superfamily, includes three subtypes - beta1, beta2, and beta3. Beta1-AR is the predominant receptor subtype expressed in the heart, and beta2-AR is expressed in the kidney, lung, blood vessel and in the heart, and beta3 is found in the adipocytes. Beta1 and 2 ARs couple to Gs protein and elevate cyclic adenosine mono phosphate (cAMP), which activates protein kinase A and leads to the downstream signaling responsible for the physiological actions. Beta-AR agonists or antagonists are the most prescribed therapeutic agents for heart failure and asthma, and these were one of the first target receptors for the rational drug design. Tox21 10K compound library was screened using the cAMP-Gs dynamic assay (Cisbio Bioassays, Shelton, CT) to identify agonists/antagonists of the Gs-coupled human adrenergic, beta2 receptor (ADRB2) in the CHO-ADRB2 cell line (Codex BioSolutions, Inc. Gaithersburg, MD), which stably over-expresses ADRB2. The principle of cAMP-Gs dynamic assay is based on HTRF technology, which facilitates the fluorescence resonance energy transfer (FRET) between donor Europium cryptate and acceptor d2-labeled cAMP. The cAMP generated within cells competes with the red acceptor, d2-labled cAMP, for binding to the monoclonal anti-cAMP-cryptate (Europium donor). An increase in intracellular cAMP leads to the disruption of FRET signal, and the signal is inversely proportional to the cAMP concentration. Isoproterenol HCl (Sigma-Aldrich, St. Louis, MO) was used as a positive control in the screening.
Tox21 Assay Protocol Summary:
CHO-ADRB2 cells were dispensed at 1,000/well in 4uL assay medium into white/solid 1536-well plates (Greiner Bio-One North America Inc., Monroe, NC) using a Multidrop Combi dispenser (ThermoFisher Scientific, Waltham, MA). The assay plates were incubated at 37C and 5% CO2 for an overnight (18-20hr). Then positive control and test compounds dissolved in DMSO were transferred to the assay plates at 23nL using a Pintool station (Wako, San Diego, CA). Following the compound and positive control transfer, 1uL stimulation mix containing 100uM IBMX and 25uM Ro-20-1724 was added to each well of the assay plates using BioRAPTR Flying Reagent Dispenser (FRD, Beckman Coulter, Brea, CA). The assay plates were incubated at room temperature for 0.5hr. Then 2.5ul each d2-labled cAMP and anti-cAMP-cryptate solutions were added separately to each well of the assay plates using an FRD and the assay plates were incubated at room temperature for 1hr.

SMILES | Potency | activation
Cc1[nH]c(=O)c(C#N)cc1-c1ccncc1 | inactive | –
O=C1NS(=O)(=O)c2ccccc21 | inactive | –
O=C(O)CCCCCCCC(=O)O | inactive | –
CC(C)C(=O)Nc1ccc([N+](=O)[O-])c(C(F)(F)F)c1 | inactive | –
CC(O)CN(CCN(CC(C)O)CC(C)O)CC(C)O (stereo not given) | inactive | –
CCCCCCCC/C=C\CCCCCCCC(=O)O | inactive | –
NCCOCCO | inactive | –
Cc1cc(C)nc(NS(=O)(=O)c2ccc(N)cc2)n1 | inactive | –
O=C(O)CCCCC1CCSS1 (stereo not given) | inactive | –
O=c1c(O)c(-c2ccc(O)c(O)c2)oc2cc(O)cc(O)c12 | inactive | –
Cc1cc(C(C)(C)C)c(O)c(C(C)(C)C)c1 | inactive | –
C=C(C)C(=O)OCC(C)C | inactive | –
Nc1ccc(C(=O)O)cc1 | inactive | –
CCCCOC(=O)c1ccc(O)cc1 | inactive | –
CC(=O)Nc1cccc(O)c1 | inactive | –
Cc1cccc2n[nH]nc12 | inactive | –
CCCCCCO | inactive | –
CN1C(=O)CC[C@H]1c1cccnc1 | inactive | –
O=C1CCCCCCCCCCCN1 | inactive | –
Cc1cccc(C(=O)O)c1 | inactive | –

SMILES | Potency | activation
O=S(=O)(O)NC1CCCCC1 | – | -21.4% [at 19 µM]
OC[C@H]1O[C@@H](Oc2ccc(O)cc2)[C@H](O)[C@@H](O)[C@@H]1O | inactive | –
CC(=O)/C=C/C1=C(C)CCCC1(C)C | inactive | –
CC(C)Cc1ccccc1 | inactive | –
C1CCCNCC1 | inactive | –
CC1Cc2ccccc2N1NC(=O)c1ccc(Cl)c(S(N)(=O)=O)c1 (stereo not given) | inactive | –
CCCC[P+](CCCC)(CCCC)CCCC | inactive | –
O=C1C(N(CO)C(=O)NCO)N(CO)C(=O)N1CO (stereo not given) | inactive | –
CC(=O)CCC(=O)O | inactive | –
CC(C)(C)C1CCC(O)CC1 (stereo not given) | inactive | –
CC(C)c1ccc(C(C)C)cc1 | inactive | –
CN(C)C(=O)Nc1ccc(Cl)c(Cl)c1 | inactive | –
Nc1ccc(S(=O)(=O)c2ccc(N)cc2)cc1 | inactive | –
COc1ccc(O)cc1 | inactive | –
CCOC(=O)C(C#N)=C(c1ccccc1)c1ccccc1 | inactive | –
O=C(O)CCCC[C@@H]1SC[C@@H]2NC(=O)N[C@@H]21 | inactive | –
CCCCC(CC)COC(=O)c1ccc(N(C)C)cc1 (stereo not given) | inactive | –
c1ccc2[nH]ccc2c1 | inactive | –
c1ccc2scnc2c1 | inactive | –
O=S(=O)(O)c1ccc2nc(-c3ccccc3)[nH]c2c1 | inactive | –
